Assay outcomes from PubChem BioAssay.
Rows were chosen to be rich in hits. Some 2.4% of all compounds tested hit in one or more screens of this group.
SENP6 inh = SENP6 protease inhibitors, primary screen, biochemical, luminescence, uHTS. Sentrin-specific protease 6 (Homo sapiens), Q9GZR1. Recombinant SENP6 catalytic domain, aminoluciferin luminescence. inhibition, % at 10 µM. 1.8% of 330,000 active. AID 2599, 2010;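 active means inhibition above about 50% at the single tested dose, limit read from the data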
SENP8 block-1 = SENP8 protease inhibitors, primary screen, biochemical, luminescence; Sentrin-specific protease 8 (Homo sapiens), Q96LD8; purified SENP8, Z-RLRGG-aminoluciferin cleavage; inhibition, % at 10 µM; 1.2% of 330,000 active; AID 2540, 2010; in the data active means inhibition above about 50%
SENP8 block-2 = human SENP8 protease inhibitors, primary screen, biochemical, fluorescence, Nedd8 protein substrate, uHTS; Sentrin-specific protease 8 (Homo sapiens), Q96LD8; recombinant SENP8; inhibition, % at 20 µM; 0.64% of 360,000 active; in the data active means inhibition mostly above about 40%, no sharp cut-off; inactive means mostly below about 27%
Platelet DG rel = inhibitors of platelet dense granule secretion, primary screen, cell-based, MLPCN, human platelets | human platelet-rich plasma, SFLLRN dense granule ATP release, luminescence | AID 1663, 2009 | inhibition, %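 (compounds screened at 7.5 µM in platelet-rich plasma)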 | 0.22% of 300,000 active;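 active means mean replicate score, as percent of positive control, at or above 50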
SENP7 block = SENP7 protease inhibitors, primary screen, biochemical, luminescence, uHTS; Sentrin-specific protease 7 (Homo sapiens), Q9BQF6; recombinant SENP7, Z-RLRGG-aminoluciferin luminescence, 40 min; inhibition, % at 5 µM; 1.5% of 330,000 active;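 active means inhibition above about 50% at the single test dose, limit read from the data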
Target sequence (Q9BQF6 706-1050 limits assumed): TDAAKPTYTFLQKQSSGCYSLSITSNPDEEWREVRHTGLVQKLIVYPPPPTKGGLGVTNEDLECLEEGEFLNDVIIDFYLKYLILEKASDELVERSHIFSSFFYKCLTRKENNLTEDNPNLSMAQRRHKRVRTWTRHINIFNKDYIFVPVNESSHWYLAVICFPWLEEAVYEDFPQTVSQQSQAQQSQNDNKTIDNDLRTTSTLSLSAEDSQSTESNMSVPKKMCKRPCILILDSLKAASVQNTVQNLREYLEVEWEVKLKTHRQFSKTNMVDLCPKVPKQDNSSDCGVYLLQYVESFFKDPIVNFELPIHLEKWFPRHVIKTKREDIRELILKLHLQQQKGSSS
SENP8 conf = SENP8 protease inhibitors, retest, confirmation, biochemical, luminescence, single concentration | shares compounds with SENP7 block | Recombinant SENP8, Z-RLRGG-aminoluciferin luminescence, 60 min | inhibition, % at 12.5 µM | 40% of 6,200 active;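 active means mean inhibition across replicates above about 50%, limit read from the data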
SENP6 conf = SENP6 protease inhibitors, confirmation, biochemical, luminescence, single concentration | shares compounds with SENP7 block | recombinant SENP6, Z-RLRGG-aminoluciferin luminescence | inhibition, % at 12.5 µM | 58% of 6,200 active
SENP7 conf = SENP7 protease inhibitors, retest, confirmation, biochemical, luminescence, single concentration | shares compounds with SENP7 block | recombinant SENP7, Z-RLRGG-aminoluciferin luminescence, 40 min | inhibition, % at 12.5 µM | 69% of 6,200 active | AID 488917, 2010
Casp3 SENP sel = caspase-3 protease inhibitors, confirmation, selectivity assay for SENP inhibitor project, biochemical, single concentration; inhibition, % at 12.5 µM; shares compounds with SENP7 block; 60% of 6,200 active; AID 488918, 2010; purified caspase-3, Z-DEVD-aminoluciferin luminescence, 60 min;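 active means mean inhibition above about 50%, limit read from the data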
SENP luc ctr = interferes with luciferase luminescence in SENP counter-screen. shares compounds with SENP7 block. Pre-incubated SENP8/Z-RLRGG-aminoluciferin, luciferase luminescence interference. inhibition, % at 12.5 µM. 39% of 6,200 active;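 active means mean inhibition above about 50% when retested at one dose, limit read from the data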
Large screens that a line does not name were inactive (follow-up assays come after a bar, where shown).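 How the source made its calls, unless noted: active means mean inhibition above about 50% in the one-dose retest (limit read from the data); inactive means the rest.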

C(=N\Nc1nc2ccccc2[nH]1)/c1cccs1	SENP6 inh 85.7, SENP8 block-1 59.2, SENP7 block 61.6 (no result: Platelet DG rel) | SENP8 conf 57.1 | SENP6 conf 53.6 | SENP7 conf 66.9 | Casp3 SENP sel 51.9 | SENP luc ctr 64.8
O=c1c2ccccc2oc2ccc(C#CC3(O)CCCCC3)cc12	SENP6 inh 94, SENP8 block-1 92, SENP7 block 89 | SENP8 conf 92 | SENP6 conf 94 | SENP7 conf 99 | Casp3 SENP sel 83 | SENP luc ctr 68
O=C(NCC(c1ccccc1)N1CCCC1)C1CCN(C(=O)Nc2ccccc2)CC1 (configuration not stated)	none (no result: Platelet DG rel)
COc1cccc2oc3ccc(C#CC4(N)CCCCC4)cc3c(=O)c12	SENP6 inh 54 | SENP8 conf 55 | SENP6 conf 52 | SENP7 conf 81 | Casp3 SENP sel 70 | SENP luc ctr inactive
O=C(N=Nc1c(O)[nH]c2ccccc12)c1cc(NS(=O)(=O)c2cccs2)cc(NS(=O)(=O)c2cccs2)c1	none
CCc1cc(C(=O)NNC(=S)Nc2cccc(C)c2)cs1	SENP6 inh 74.5, SENP7 block 56.1 | SENP8 conf inactive | SENP6 conf inactive | SENP7 conf inactive | Casp3 SENP sel inactive | SENP luc ctr inactive
Cc1cc(NC(=O)CCC(=O)N(CC(=O)NCC2CCCO2)c2ccc(C(C)C)cc2)no1 (configuration not stated)	none
O=C(Cc1ccc(Cl)cc1)NCCc1cnc[nH]1	none
COc1cccc(-c2nc(=S)c3c(o2)CCCC3)c1	SENP6 inh 65 | SENP8 conf inactive | SENP6 conf inactive | SENP7 conf 60 | Casp3 SENP sel inactive | SENP luc ctr inactive
Cc1cc(C)n(C(C)CC(=O)N2CCc3ccccc32)n1 (configuration not stated)	none
O=C(Nc1sc2c(c1C(=O)O)CCC2)c1cccc(Cl)c1	SENP6 inh 97, SENP8 block-1 95, SENP7 block 68 | SENP8 conf 96 | SENP6 conf 99 | SENP7 conf 102 | Casp3 SENP sel 95 | SENP luc ctr 98
O=[N+]([O-])c1cc(-c2cnc3ccccc3n2)ccc1Cl	SENP7 block 51 | SENP8 conf inactive | SENP6 conf inactive | SENP7 conf inactive | Casp3 SENP sel inactive | SENP luc ctr inactive
Cc1ccc2c(c1)CCCN2CC(=O)N(C)c1c(N)n(Cc2ccccc2)c(=O)[nH]c1=O	none (no result: Platelet DG rel)
CC(C)c1ccc(-c2nnn(CCC(=O)O)n2)cc1	SENP6 inh 58.9, SENP8 block-1 71.0 | SENP8 conf inactive | SENP6 conf 68.5 | SENP7 conf 83.6 | Casp3 SENP sel inactive | SENP luc ctr inactive
Cc1cc(Br)ccc1NC(=O)CN(C)C(=O)COc1cccc2c1OC(C)(C)C2	none
CCOC(=O)C1=C(C)NC(=O)NC1c1ccc(OC)c(Cl)c1 (configuration not stated)	none
COc1cccc(C=O)c1OCCN1C(=O)c2ccccc2C1=O	none
CCC(=O)N(C1=C(NC)C(=O)c2ccccc2C1=O)C(C)C	SENP6 inh 87, SENP8 block-2 59 | SENP8 conf inactive | SENP6 conf inactive | SENP7 conf inactive | Casp3 SENP sel inactive | SENP luc ctr inactive
Cc1nc(NC(=O)c2csc3ccccc23)sc1C	SENP6 inh 69, SENP8 block-1 50, SENP7 block 77 | SENP8 conf inactive | SENP6 conf 73 | SENP7 conf 95 | Casp3 SENP sel 51 | SENP luc ctr inactive
